# Screens (PubChem)
# Sampled rows, rich in hits. Any-hit rate of the full collection: about 6.6%.
# Beta cell apopt: beta cell apoptosis inhibition | INS-1E cytokine-induced death, ATP luminescence, 48 h; percent of positive-control rescue, neutral wells zero | protection from apoptosis, % (no concentration beside the values) | hit rate 0.8% among 300,000 | AID 435005;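 active = Every replicate reaches about 75%, or at least half do and their mean reaches it too, limit read from the data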;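 also: 0% = cytokine-treated negative control wells and 100% = positive control rescue; higher means more ATP so stronger rescue from cytokine killing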
# GRIN3A LBD mod: NR3A (human) ligand-binding domain modulation | hit rate 2.5% among 340,000 | Tm shift relative to glycine control, % at 25 µM | AID 1259313 | NR3A LBD differential scanning fluorimetry, Tm shift; 0% = protein alone, 100% = glycine-bound protein;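 active = melting temperature shift of at least 10% of the positive control shift, at one fixed dose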
# Mdm2 MdmX PPI: inhibitors of human Mdm2/MdmX interaction. O15151+Q00987. SaOS-2 split-luciferase Mdm2/MdmX complementation, luminescence. inhibition, % at 8 µM. hit rate 3% among 330,000;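 active = inhibition of at least 50% at 8 µM in the primary screen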
# Gli-Sufu antag: blocks Gli-Sufu signaling in a luciferase reporter | hit rate 0.74% among 340,000 | Sufu-KO-LIGHT fibroblasts, Gli luciferase reporter luminescence | inhibition, % at 5 µM;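 active = inhibition above about 55%, limit read from the data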;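 also: 0% = DMSO-treated cells and 100% = wells with medium but no cells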
# MPTP inh: inhibitors of mitochondrial permeability transition pore; hit rate 1.4% among 360,000; isolated mouse mitochondria, Ca2+ swelling absorbance, 30 min; inhibition, % at 10 µM; AID 602449;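 active = inhibition of 50% or more, scaled per plate between neutral and stimulator controls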;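 also: 0% = DMSO wells given calcium and 100% = 1 mM EGTA wells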
# CSC inhib: cancer stem cell inhibition. cancer stem cell-like cells viability, luminescence. inhibition, % at 7.5 µM. hit rate 1.1% among 300,000; in the data active = inhibition above about 75%; tested in HMLE shEcad cells
# Numbers without * were called inactive; x = not tested or not shown.
SMILES,Beta cell apopt,GRIN3A LBD mod,Mdm2 MdmX PPI,Gli-Sufu antag,MPTP inh,CSC inhib
Cc1ccc(S(=O)(=O)NC(CC(=O)OCc2ccccc2)C(=O)OCc2ccccc2)cc1 (stereo unspecified),x,x,x,x,2,x
Cn1nc(-c2ccccc2F)c2cc(C(=O)Nc3ccc4c(c3)OCCO4)sc21,50,-5,46,23,0,77*
CC(=O)Nc1ccc(S(=O)(=O)NCC2CCC(C(=O)NCCCN(C)Cc3ccccc3)CC2)cc1 (stereo unspecified),0,15*,3,-4,-1,-2
COc1ccccc1NC(=O)C(C)OC(=O)C(C)SCC(=O)Nc1ccc(C)cc1 (stereo unspecified),x,1,26,-20,0,x
C/C(=N\NC(=S)NC(C)C)c1ccccc1,5,1,2,-3,1,-5
COc1ccc(/C=N\NC(=O)c2cc(O)c(O)c(O)c2)cc1COc1ccc(C(=O)OCC(C)C)cc1,2,77*,-3,39,9,50
Cc1ccc(-c2nnc(N3CCN(C(=O)COc4cccc(C)c4)CC3)c3ccccc23)cc1,4,-1,49,11,26,7
CCN1CCN(c2ccc(S(=O)(=O)N3CCCCC3)cc2NC(=O)c2ccccc2)CC1,3,0,26,11,0,x
Fc1cccc(Nc2ncnc3c2cnn3-c2ccccc2)c1,19,28*,-103,-42,4,36
Nc1cc2c(cc1Cl)-c1ccc(Cl)cc1C2,x,30*,x,-22,1,x
COc1ccc(C2CC(c3ccccc3)=NN2c2ccc(Cl)c(C(=O)O)c2)cc1 (stereo unspecified),1,13*,6,-3,0,-2
CCn1cc(/C=C/c2cc[n+](C)cc2)c2ccccc21,85*,2,x,58*,0,12
COc1cc(/C=C2\CC/C(=C\c3cc(OC)c(OC)c(OC)c3)C2=O)cc(OC)c1OC,8,-3,32,28,4,4
Cc1[nH]n(-c2ccc(Br)cc2)c(=O)c1C=Nc1ccc(S(=O)(=O)Nc2nccs2)cc1,5,27*,1,3,2,28
COc1ccc(C(=O)CC(=O)C(=O)Nc2ccc(C)cc2Cl)cc1,3,-8,20,-2,2,7
CN(C)S(=O)(=O)c1ccc(S(=O)(=O)Nc2ccc3c(c2)oc2ccccc23)cc1,1,22*,30,2,10,31
Cc1cccc(C(=O)Oc2ccc(/C=N/NC(=O)c3ccc(O)cc3)cc2)c1,-5,23*,15,-5,0,0
COc1ccc(S(=O)(=O)N(C)CC(=O)NCCC2=CCCCC2)cc1OC,-10,13*,28,-14,0,-15
CCN(CC)c1ccc(S(=O)(=O)Nc2cc(Cl)ccc2Cl)cc1NC(=S)NC(=O)C1CCCC1,x,14*,17,11,21,100*
CC(C)(C(=O)N1CCC1(C)C(=O)NS(=O)(=O)c1ccc(C#N)cc1)c1ccccc1 (stereo unspecified),x,x,x,x,-1,x
CCOc1c(OC(C)=O)ccc(/C=C/c2ccc3cccc(OC)c3n2)c1[N+](=O)[O-],-10,-7,-51,-15,3,43
COC(=O)c1ccc(Oc2nc(C)cc(Oc3ccccc3)n2)cc1,-1,-2,20,0,0,-9
CCOc1cccc(C(=O)Nc2ccc3[nH]ncc3c2)c1,-3,15*,-64,-46,3,4
O=C(CC(Nc1ccccc1)C(=O)O)c1ccccc1 (stereo unspecified),0,36*,-83,-82,-1,-12
COc1cc(CNC2CCCCCCC2)cc(Cl)c1OCC(N)=O,2,-1,3,32,0,14
SMILES,Beta cell apopt,GRIN3A LBD mod,Mdm2 MdmX PPI,Gli-Sufu antag,MPTP inh,CSC inhib
COc1ccc(NC(=O)C(=O)NCC2CCCN2S(=O)(=O)c2cccs2)cc1 (stereo unspecified),x,1,44,3,0,54
O=C(Nc1cccc(Cl)c1)c1csc([C@@H]2O[C@H](CO)[C@H](O)[C@H](O)[C@H]2O)n1,x,x,x,x,-2,x
Cc1nn(-c2ccccc2)c(C)c1/C=N/NC(=O)c1cc(-c2ccc(Br)s2)[nH]n1,31,9,49,2,4,76*
O=C(O)COc1ccc(NC(=O)c2ccc3c(c2)C(=O)N(Cc2ccccc2)C3=O)cc1,-4,10*,-9,4,-2,3
c1ccc(CN2CCN(Cc3c[nH]c4ccccc34)CC2)cc1,87*,-1,8,6,0,-19
O=C(Nc1cccc(NC(=O)c2ccccc2Cl)c1)c1ccco1,-1,1,21,5,-2,1
COc1ccc(/C=C2\CN(Cc3ccccc3)C/C(=C\c3ccc(OC)cc3)C2=O)cc1,-5,-3,x,15,2,67
NS(=O)(=O)c1ccc(CCNC(=O)c2cc(-c3cc(Cl)ccc3O)n[nH]2)cc1,-14,25*,-8,1,7,22
CCOC(=O)N1CCc2c(sc(NC(=O)CCS(=O)(=O)c3ccccc3)c2C(N)=O)C1,-19,-2,10,-29,0,1
Oc1c(C=C2N=c3ccccc3=N2)sc(=S)n1-c1ccc2ccccc2c1,9,17*,21,-2,34,x
COc1ccc(-c2nn(-c3ccccc3)cc2/C=C/C(=O)OCC(=O)Nc2cccc(C#N)c2)cc1,2,25*,29,-3,8,32
N#Cc1cc(Oc2ccc3ccccc3c2)c(-n2nnc3ccccc32)cc1C#N,9,13*,31,13,-1,4
COc1ccccc1C(=O)NC(CCSC)C(=O)NCCCSc1ccccc1 (stereo unspecified),x,4,25,13,0,-18
COc1cc(N=c2ssnc2Cl)c(OC)cc1Cl,3,19*,11,5,4,23
N#CCSc1nc2scc(-c3cccs3)c2c(=O)n1CCc1ccccc1,14,-1,29,15,1,55
Cc1cccc(NC(=O)COc2ccc(/C=C\c3[nH]c(=O)[nH]c(=O)c3[N+](=O)[O-])cc2)c1,-1,10*,15,6,4,-7
CCOC(=O)C1=C(C(=O)OCC)c2ccc(OC)c(OC)c2C1,x,1,x,-1,0,x
CSc1ccccc1C(=O)Nc1cc(C)ccc1C,-15,2,28,-8,0,78*
CC(NC(=O)c1ccc2nc[nH]c2c1)c1ccccc1 (stereo unspecified),2,0,10,0,1,0
O=C(Nc1ccc(-c2cn3ccccc3n2)cc1)c1ccc(Cl)cc1,0,14*,-2,-19,2,2
COC(=O)c1cc(=O)n(Cc2ccc(F)cc2)c(=NCc2ccc(F)cc2)s1,2,1,25,25,1,-2
Cc1nn(-c2ccccc2)c(Cl)c1/C=N/Nc1ccc(S(=O)(=O)Nc2ccccc2C(=O)O)cc1[N+](=O)[O-],-1,1,-9,4,35,96*
